Measurements reported in PubChem BioAssay (NCATS).
Where “and” joins values, the source holds several entries; their conditions need not be identical. Equal entries are not always repeated. Inconclusive results are not listed. Where a call stands in place of a potency, no number is given. Calls of active or inactive are those of the source. Unless noted, calls follow the shape of the full dose curve.

How the values were obtained:
[1] = target: Glucocorticoid receptor (Homo sapiens) (UniProt P04150); assay: qHTS assay for small molecule agonists of glucocorticoid receptor signaling (AID 588532; active = well fitted curve in the direction sought with a large enough effect in the signal ratio, with a control signal flat; the % refers to the signal ratio); details: HeLa MMTV-bla, beta-lactamase ratio, agonist, 18 h; stronger effect = higher value; percent of dexamethasone control, DMSO zero
Summary of the method: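 HeLa GRE-bla reporter cells; 18 h compound exposure at 37 C; 2 h CCF4 loading at room temperature; fluorescence at 460 and 530 nm; EC50 by Hill equation.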

[2] = target: Glucocorticoid receptor (Homo sapiens) (UniProt P04150); assay: qHTS assay for small molecule antagonists of glucocorticoid receptor signaling (AID 588533; active = well fitted inhibition curve with a large enough effect in the signal ratio, with a control signal flat, not every such curve was filed as active; the % refers to the signal ratio); details: HeLa MMTV-bla, GRE beta-lactamase ratio, antagonist mode, 18 h; series mostly up to 76.8 µM
Summary of the method: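 Antagonist-mode qHTS: compound titrations added to GRE-bla HeLa cells, then dexamethasone 2 nM final; 18 h, 37 C. CCF4 FRET fluorescence normalized to dexamethasone and DMSO; IC50 from Hill fit.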

[3] = qHTS assay for small molecule antagonists of peroxisome proliferator-activated receptor delta signaling (AID 588535; active = well fitted inhibition curve with a large enough effect in the signal ratio, with a control signal flat, not every such curve was filed as active; the % refers to the signal ratio;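 as to max response: cells co-treated with a PPAR-delta agonist as stimulator during compound exposure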); details: HEK293T PPARd-UAS-bla, beta-lactamase FRET ratio, 18 h; 460 nm channel
Summary of the method: (§1)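 Cells were seeded at 4000 per well in assay medium containing 2% charcoal/dextran FBS and held 5 hrs at 37 C. Compounds were then added for 18 hrs. CCF4 substrate was applied for 2 hrs at room temperature before fluorescence reading.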

[4] = target: Peroxisome proliferator-activated receptor delta (Homo sapiens) (UniProt Q03181); assay: as above; details: HEK293T PPARd-UAS-bla, beta-lactamase FRET ratio, 18 h; series mostly up to 76.7 µM
Summary of the method: as §1

[5] = target: Peroxisome proliferator-activated receptor gamma (Homo sapiens) (UniProt P37231); assay: qHTS assay for small molecule antagonists of peroxisome proliferator-activated receptor gamma signaling (AID 588537; active = well fitted inhibition curve with a large enough effect in the signal ratio, with a control signal flat, not every such curve was filed as active; the % refers to the signal ratio;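 also: reporter cells co-stimulated with 50 nM rosiglitazone agonist during compound treatment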); details: HEK293 PPARg-UAS-bla, beta-lactamase ratio, antagonist mode; series mostly up to 76.8 µM
Summary of the method: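 Step one: plate 3000 HEK293 UAS-bla cells per well in medium with 1% stripped serum and hold 6-6.5 h at 37 C. Step two: add compound and 50 nM agonist for 16 h. Step three: CCF4 loading, fluorescence read.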

[6] = target: Vitamin D3 receptor (Homo sapiens) (UniProt P11473); assay: qHTS assay for small molecule antagonists of vitamin D receptor signaling (AID 588541); details: HEK293T VDR-UAS-bla, beta-lactamase ratio, antagonist mode; series mostly up to 76.7 µM;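 also: receptor activated by calcitriol during compound treatment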
Summary of the method: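 VDR-UAS-bla HEK293T cells in 2% charcoal-stripped FBS were stimulated with 1-alpha,25-dihydroxyvitamin D3 (3 nM final) plus compound for 16 h at 37 C. The beta-lactamase CCF4 readout was normalized to 50 nM agonist and DMSO, and Hill fits gave IC50.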

[7] = target: Vitamin D3 receptor (Homo sapiens) (UniProt P11473); assay: qHTS assay for small molecule agonists of vitamin D receptor signaling (AID 588543); details: HEK293T VDR-UAS-bla, beta-lactamase ratio, 16 h; series mostly up to 76.8 µM
Summary of the method: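 Agonist-mode beta-lactamase reporter: HEK293T VDR-UAS-bla cells in charcoal-stripped 2% FBS, compound series 16 h 37 C, CCF4 2 h RT. EC50 from Hill fit, scaled against DMSO and 50 nM calcitriol control.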

[8] = qHTS assay for small molecule agonists of retinoid X receptor alpha signaling (AID 588544); details: HEK293T RXRa-UAS-bla, beta-lactamase reporter, 18 h; 530 nm emission; also: potency is read from the fitted curve at half-maximal effect
[9] = target: Retinoic acid receptor RXR-alpha (Homo sapiens) (UniProt P19793); assay: as above; details: HEK293T RXRa-UAS-bla, beta-lactamase reporter, 18 h; series mostly up to 76.7 µM
[10] = target: Peroxisome proliferator-activated receptor gamma (Homo sapiens) (UniProt P37231); assay: qHTS assay for small molecule agonists of peroxisome proliferator-activated receptor gamma signaling (AID 588536; active = well fitted curve in the direction sought with a large enough effect in the signal ratio, with a control signal flat, not every such curve was filed as active; the % refers to the signal ratio); details: HEK293 PPARg-UAS-bla, beta-lactamase ratio, 16 h, percent of rosiglitazone response, DMSO as zero; series mostly up to 76.7 µM
Summary of the method: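 Test agents, titrated, stimulated HEK293 UAS-bla cells overnight (16 h, 37 C). Substrate CCF4 was then added for two hours at room temperature before fluorescence reading.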

Chain of Peroxisome proliferator-activated receptor gamma (Homo sapiens) (P37231 whole entry, looked up): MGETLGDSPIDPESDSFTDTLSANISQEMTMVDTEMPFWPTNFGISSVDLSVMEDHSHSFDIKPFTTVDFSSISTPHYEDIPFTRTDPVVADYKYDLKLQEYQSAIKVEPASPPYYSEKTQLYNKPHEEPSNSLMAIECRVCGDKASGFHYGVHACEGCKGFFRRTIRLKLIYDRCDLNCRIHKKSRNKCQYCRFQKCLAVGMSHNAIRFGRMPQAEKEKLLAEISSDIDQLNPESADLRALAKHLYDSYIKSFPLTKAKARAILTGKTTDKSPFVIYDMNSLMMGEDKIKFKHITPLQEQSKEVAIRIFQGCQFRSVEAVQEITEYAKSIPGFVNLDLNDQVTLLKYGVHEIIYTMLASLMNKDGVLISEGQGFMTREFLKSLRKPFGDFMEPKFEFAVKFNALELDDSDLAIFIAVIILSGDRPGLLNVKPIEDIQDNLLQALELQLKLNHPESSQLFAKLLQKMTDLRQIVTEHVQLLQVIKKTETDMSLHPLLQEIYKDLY
Chain of Retinoic acid receptor RXR-alpha (Homo sapiens) (P19793 whole entry, looked up): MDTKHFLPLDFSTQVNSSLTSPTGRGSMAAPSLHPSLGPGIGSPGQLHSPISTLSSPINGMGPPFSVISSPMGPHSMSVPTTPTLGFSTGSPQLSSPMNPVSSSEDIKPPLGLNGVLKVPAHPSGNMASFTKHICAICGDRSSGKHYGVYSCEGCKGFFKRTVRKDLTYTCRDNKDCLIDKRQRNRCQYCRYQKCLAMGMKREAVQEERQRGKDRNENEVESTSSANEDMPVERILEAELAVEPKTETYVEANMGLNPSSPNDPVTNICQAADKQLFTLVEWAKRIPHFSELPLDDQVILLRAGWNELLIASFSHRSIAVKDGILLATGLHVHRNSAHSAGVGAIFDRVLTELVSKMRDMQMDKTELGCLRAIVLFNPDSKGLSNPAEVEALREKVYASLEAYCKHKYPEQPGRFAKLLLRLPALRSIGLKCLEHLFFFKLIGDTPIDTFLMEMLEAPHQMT
Chain of Peroxisome proliferator-activated receptor delta (Homo sapiens) (Q03181 whole entry, looked up): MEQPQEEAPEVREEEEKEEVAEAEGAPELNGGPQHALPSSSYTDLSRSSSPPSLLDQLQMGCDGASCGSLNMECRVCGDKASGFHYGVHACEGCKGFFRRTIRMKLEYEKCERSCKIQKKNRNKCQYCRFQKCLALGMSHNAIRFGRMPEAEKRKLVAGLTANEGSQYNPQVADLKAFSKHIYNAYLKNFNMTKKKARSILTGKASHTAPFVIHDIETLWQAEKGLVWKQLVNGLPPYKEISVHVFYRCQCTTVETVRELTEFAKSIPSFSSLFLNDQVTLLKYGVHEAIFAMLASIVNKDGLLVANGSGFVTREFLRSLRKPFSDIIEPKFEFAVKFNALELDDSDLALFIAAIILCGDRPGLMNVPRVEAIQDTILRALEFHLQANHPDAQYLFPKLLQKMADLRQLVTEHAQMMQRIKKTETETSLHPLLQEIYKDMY
Chain of Vitamin D3 receptor (Homo sapiens) (P11473 whole entry, looked up): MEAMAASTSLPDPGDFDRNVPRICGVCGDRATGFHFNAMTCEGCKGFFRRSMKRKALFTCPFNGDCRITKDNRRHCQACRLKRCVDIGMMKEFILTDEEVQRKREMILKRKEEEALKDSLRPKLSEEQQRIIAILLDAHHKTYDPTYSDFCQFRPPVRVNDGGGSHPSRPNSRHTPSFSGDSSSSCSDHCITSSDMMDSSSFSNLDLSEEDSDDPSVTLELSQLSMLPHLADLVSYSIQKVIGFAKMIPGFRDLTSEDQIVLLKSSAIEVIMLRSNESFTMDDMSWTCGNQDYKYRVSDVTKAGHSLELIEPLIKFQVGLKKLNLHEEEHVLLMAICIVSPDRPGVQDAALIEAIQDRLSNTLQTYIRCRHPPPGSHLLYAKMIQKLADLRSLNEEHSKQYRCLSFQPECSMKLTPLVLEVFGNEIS
Chain of Glucocorticoid receptor (Homo sapiens) (P04150 whole entry, looked up): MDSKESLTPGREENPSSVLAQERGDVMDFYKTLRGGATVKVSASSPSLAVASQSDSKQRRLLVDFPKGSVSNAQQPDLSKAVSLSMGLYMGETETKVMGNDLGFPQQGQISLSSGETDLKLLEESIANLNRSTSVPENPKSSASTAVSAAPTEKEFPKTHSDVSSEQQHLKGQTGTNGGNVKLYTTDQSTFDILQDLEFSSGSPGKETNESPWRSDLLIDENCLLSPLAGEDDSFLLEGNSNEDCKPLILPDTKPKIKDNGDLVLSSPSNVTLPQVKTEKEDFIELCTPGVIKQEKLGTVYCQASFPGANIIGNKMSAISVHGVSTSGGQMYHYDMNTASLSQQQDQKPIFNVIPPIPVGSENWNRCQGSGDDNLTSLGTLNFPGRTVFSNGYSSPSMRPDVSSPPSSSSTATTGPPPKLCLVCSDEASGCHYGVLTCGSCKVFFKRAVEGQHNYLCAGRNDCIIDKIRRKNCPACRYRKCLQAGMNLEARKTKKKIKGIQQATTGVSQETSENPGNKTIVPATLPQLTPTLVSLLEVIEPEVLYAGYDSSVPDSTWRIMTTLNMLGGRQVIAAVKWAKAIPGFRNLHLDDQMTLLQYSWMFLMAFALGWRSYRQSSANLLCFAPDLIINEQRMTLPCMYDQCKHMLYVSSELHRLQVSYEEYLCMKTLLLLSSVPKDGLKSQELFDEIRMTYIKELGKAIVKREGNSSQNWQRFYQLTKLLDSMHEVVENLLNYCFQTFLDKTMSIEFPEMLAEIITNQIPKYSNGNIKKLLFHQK

Row | Compound | activation [1] | outcome [2] | max response [3] | outcome [4] | outcome [5] | outcome [6] | outcome [7] | max response [8] | Potency [9] | outcome [10]
1 | O=C(Oc1ccccc1)c1cccc(C(=O)Oc2ccccc2)c1 | -8.17% (inactive) | inactive | 22.4% | inactive | inactive | inactive | inactive | 15.8% | inactive | 
2 | O=C(c1ccccc1)c1ccccc1 | -1.61% (inactive) and 0.77% (inactive) | inactive | 3.99% and -25% | inactive |  | inactive | inactive | -13.1% and -5.43% | inactive | 
3 | CC(C)(C)c1ccc(O)c(O)c1 | 27.4% (inactive) and -11.3% (inactive) | inactive | -11.7% and -3.04% | inactive | inactive | inactive | inactive |  |  | inactive
4 | Oc1ccccc1 |  |  | -6.84% and 11% | inactive |  |  |  |  |  | inactive
5 | c1ccc2occc2c1 |  |  |  |  |  | inactive | inactive | -16.2% | inactive | inactive
6 | CCN(CC)CCOc1ccc(/C(=C(\Cl)c2ccccc2)c2ccccc2)cc1 | 7.97% (inactive) | inactive |  |  |  |  | inactive |  |  | 
7 | CCCCCCCCCCCCCCCC[n+]1ccccc1 | 4.95% (inactive) |  | 21.5% | inactive |  |  | inactive | 3.2% | inactive | inactive
8 | OCCOCCN1CCN(C(c2ccccc2)c2ccc(Cl)cc2)CC1 (stereo not given) |  |  |  |  | inactive | inactive | inactive | 11.6% | inactive | inactive
9 | O=C(NO)c1ccccc1 | -5.9% (inactive) | inactive |  |  |  | inactive | inactive |  |  | 
10 | CC(=O)OC/C=C(C)/C=C/C=C(C)/C=C/C1=C(C)CCCC1(C)C |  |  | 34.7% | inactive |  | inactive | inactive |  |  | inactive
11 | CCCC(=O)c1cc(O)c(O)cc1O | 7.26% (inactive) |  | 14.6% | inactive | inactive | inactive | inactive | 11.4% | inactive | inactive
12 | Cc1ccc(O)cc1 | -6.73% (inactive) |  | -30.2% | inactive | inactive | inactive | inactive | -3.32% | inactive | inactive
13 | CC(C)C(C)(C)C(C)(C)C(C)(C)S |  |  | 5.05% and 21.4% | inactive | inactive | inactive | inactive | -6.07% and -23.3% | inactive | inactive
14 | Nc1c2ccccc2nc2ccccc12 |  |  |  |  |  |  |  |  |  | inactive
15 | OCc1c[nH]c2ccccc12 |  |  |  |  |  | inactive | inactive | 1.88% | inactive | inactive
16 | Cc1ncc(CO)c(CO)c1O |  |  | 15.2% | inactive | inactive | inactive | inactive | -11.9% | inactive | inactive
17 | CCCCC(CC)COC(=O)c1ccccc1C(=O)O (stereo not given) |  | inactive | -31.8% | inactive |  | inactive | inactive | 0.375% and 2.79% | inactive | 
18 | COC(=O)c1c(Cl)c(Cl)c(C(=O)OC)c(Cl)c1Cl | -1.01% (inactive) | inactive | -8.5% | inactive | inactive | inactive | inactive | -4.07% | inactive | 
19 | CCCCCCCCCCCC[N+](C)(C)Cc1ccccc1 | 1.25% (inactive) | inactive | 29.6% | inactive | inactive | inactive | inactive |  |  | inactive
20 | Brc1ccccc1-c1ccccc1 | 8.87% (inactive) |  |  |  |  | inactive | inactive | 10.3% | inactive | 
21 | C1=CC2C3C=CC(C3)C2C1 (stereo not given) | -4.75% (inactive) |  |  |  |  | inactive | inactive | 15.9% | inactive | inactive
22 | O=C(Nc1ccc(Cl)cc1)Nc1ccc(Cl)c(Cl)c1 | 4.25% (inactive) |  |  |  |  |  |  |  |  | 
23 | O=C(Oc1ccccc1)c1ccccc1O |  | inactive |  |  | inactive |  |  |  |  | inactive
24 | Nc1cccc2c(N)cccc12 |  |  |  |  | inactive |  | inactive | 9.18% | inactive | inactive
25 | CN1C(=O)c2ccccc2C1=O | -9.8% (inactive) | inactive | -32.8% | inactive | inactive | inactive | inactive | -17.2% | inactive | inactive
26 | Nc1ccc(O)cc1 | 1.91% (inactive) |  |  |  | inactive |  | inactive | 21.6% | inactive | 
27 | Cc1cc(C(C)(C)C)c(O)c(C(C)(C)C)c1 | -5.33% (inactive) and 4.56% (inactive) | inactive | 13.8% | inactive | inactive |  |  | -14.9% | 17.8 µM (active) | inactive
28 | CC(C)(c1ccc(O)cc1)c1ccc(O)cc1 |  |  | -24.6% | inactive |  |  |  |  |  | 
29 | COc1cc(C=O)ccc1O |  |  | -8.31% and -9.26% | inactive | inactive | inactive | inactive | -4.86% | inactive | inactive
